{"source": "PubChem BioAssay (EPA / NIEHS)", "key": {"[1]": {"assay": "CCTE_Shafer_MEA_acute_spike_number: CCTE's Neural Acute Assay for Total Number of Spikes, Shafer Lab (AID 2284008)", "how_it_was_run": "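Cortical neurons from rat, matured to DIV 13 or 15 on microelectrode arrays, are recorded at 37 C before and during 40-min exposure to 0.03-40 uM compound. Wells need >/= 10 active electrodes.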"}, "[2]": {"assay": "CCTE_Harrill_HTTr_Viability_MCF7: CCTE's 6-hour Cell Viability Assessment for the High-Throughput Transcriptomics (HTTr) Platform, in MCF-7 cells cultured in DMEM + 10% fetal bovine serum, Harrill Lab (AID 2284010)", "how_it_was_run": "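Propidium iodide exclusion, imaged by high-content analysis, gauged viability after a six-hour exposure across eight concentrations. Cells were MCF-7 grown in DMEM with 10% fetal bovine serum; fits run in both directions against DMSO.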"}, "[3]": {"assay": "CCTE_Harrill_HTTr_Apoptosis_MCF7: CCTE's 6-hour Apoptosis Assessment for the High-Throughput Transcriptomics (HTTr) Platform, in MCF-7 cells cultured in DMEM + 10% fetal bovine serum, Harrill Lab (AID 2284011)", "how_it_was_run": "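Cells are dosed with test chemicals at eight concentrations and imaged 6 hours later for caspase-3/7 activity using a green fluorogenic detection reagent. Activity is fitted in both directions against DMSO controls.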"}, "[4]": {"assay": "CCTE_Harrill_HTTr_CellCount_MCF7: CCTE's Cell Proliferation Assessment for the High-Throughput Transcriptomics (HTTr) Platform, Harrill Lab (AID 2284012; active = hit-call score of the fitted dose curve at least 0.9, where 1 is the maximum;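 note: intended direction is loss of nuclei count meaning fewer cells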)", "how_it_was_run": "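Cell count from high-content imaging of Hoechst-labeled nuclei serves as viability/growth readout. Chemicals were applied to MCF-7 cells in eight concentrations for six hours, with fitting in both directions relative to DMSO.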"}, "[5]": {"assay": "CCTE_Shafer_MEA_acute_burst_number: CCTE's Neural Acute Assay for Single-Electrode Bursts, Shafer Lab (AID 2284013)", "how_it_was_run": "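Burst totals were derived with adaptive spike detection (8x rms threshold) on filtered signals from rat cortical cultures; change relative to pre-treatment baseline after 40-min compound exposure (0.03-40 uM) was fitted in the negative direction against DMSO.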"}, "[6]": {"assay": "CCTE_Shafer_MEA_acute_burst_duration_mean: CCTE's Neural Acute Assay for Mean Burst Duration, Shafer Lab (AID 2284014)", "how_it_was_run": "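Acute exposure of mature rat cortical networks (DIV 13 or 15) grown on microelectrode arrays to 0.03-40 uM compound. Mean burst duration compared with the 40-min pre-dose baseline over a 40-min post-dose recording at 37 C.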"}, "[7]": {"assay": "CCTE_Shafer_MEA_acute_per_burst_spike_number_mean: CCTE's Neural Acute Assay for Average Number of Spikes Per Burst, Shafer Lab (AID 2284015)", "how_it_was_run": "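Read-out: percent change in mean spikes per burst, each well's post-exposure 40-min recording versus its own 40-min baseline. Rat cortical cultures, DIV 13 or 15, compounds 0.03-40 uM; DMSO is negative control, loss-of-signal fitting.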"}, "[8]": {"assay": "CCTE_Shafer_MEA_acute_interburst_interval_mean: CCTE's Neural Acute Assay for Mean Interburst Interval, Shafer Lab (AID 2284016)", "how_it_was_run": "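Rat cortical cultures, DIV 13/15; 20 min equilibration, 40 min baseline, compound 0.03-40 uM, 40 min re-recording, 37 C. Spikes detected at 8x rms noise (300-5000 Hz band-pass). Endpoint: % change in interburst interval, fitted in loss direction vs DMSO.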"}, "[9]": {"assay": "CCTE_Shafer_MEA_acute_burst_percentage_mean: CCTE's Neural Acute Assay for Percentage of Spikes in a Burst, Shafer Lab (AID 2284017)", "how_it_was_run": "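Rat cortical cultures, DIV 13/15, 37 C. Spikes detected at 8x rms noise (300-5000 Hz band-pass). Burst spikes/total spikes averaged across electrodes per well; % change post- vs pre-treatment (40 min each), loss-of-signal fit vs DMSO.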"}, "[10]": {"assay": "CCTE_Shafer_MEA_acute_burst_percentage_std: CCTE's Neural Acute Assay for Standard Deviation of Burst Percentage, Shafer Lab (AID 2284018);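 note: fitted in the negative direction so actives lower burst percentage SD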", "how_it_was_run": "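Primary rat cortical neurons on 16-electrode MEA wells were recorded 40 min at baseline (DIV 13 or 15), then 40 min after compound (0.03-40 uM), at 37 C. Well value is SD across electrodes of spikes-in-bursts/total spikes; endpoint is percent change, DMSO-referenced.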"}, "[11]": {"assay": "CCTE_Shafer_MEA_acute_per_network_burst_electrodes_number_mean: CCTE's Neural Acute Assay for Mean Number of Electrodes in a Network Burst, Shafer Lab (AID 2284021);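 note: curves fitted for decreases only so hits reduce electrodes per burst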", "how_it_was_run": "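Cultures of rat cortex neurons were exposed on DIV 13 or 15 to compounds at 0.03-40 uM in at least three wells each. Activity over 40 min before and 40 min after exposure at 37 C gave the percent change in electrodes per network burst.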"}, "[12]": {"assay": "CCTE_Shafer_MEA_acute_network_burst_percentage: CCTE's Neural Acute Assay for Percentage of Network Bursts, Shafer Lab (AID 2284022);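 note: curves fitted for loss so actives lower network burst percentage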", "how_it_was_run": "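Cortical neurons from rat were grown over microelectrode arrays and used on day 13 or 15 in vitro. Wells with at least 10 active electrodes received test chemical at 0.03-40 uM. Activity during 40 min of exposure was compared with the preceding 40-min baseline.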"}, "[13]": {"assay": "CCTE_Shafer_MEA_acute_cross_correlation_HWHM: CCTE's Neural Acute Assay for Cross Correlation at Half Width at Half Maximum, Shafer Lab (AID 2284026)", "how_it_was_run": "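Primary cortex (rat), MEA, DIV 13/15; compound 0.03-40 uM; 40 min pre + 40 min post at 37 C; spike threshold 8x rms; wells need ≥10 active electrodes; endpoint = % change in cross-correlogram HWHM vs baseline, DMSO negative control.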"}, "[14]": {"assay": "CCTE_Shafer_MEA_acute_synchrony_index: CCTE's Neural Acute Assay for Synchrony, Shafer Lab (AID 2284027);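 note: fitted for loss of signal so actives lower synchrony relative to DMSO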", "how_it_was_run": "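The synchrony index is taken as percent change per well between a 40 min baseline and a 40 min recording with compound (0.03–40 uM), at 37C. Rat cortical cultures on multiwell MEAs at DIV 13 or 15, spike threshold 8× rms noise.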"}, "[15]": {"assay": "CCTE_Shafer_MEA_dev_firing_rate_mean: CCTE's Neural Network Formation Assay for Mean Firing Rate, Shafer Lab (AID 2284031);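 note: curve fitted for loss of firing so AC50 reflects decreased mean firing rate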", "how_it_was_run": "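Spike frequency (spikes/recording length, averaged over active electrodes) was recorded on days 5, 7, 9 and 12 and collapsed to AUC; rat cortical cultures received compound continuously over 12 days of network development.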"}, "[16]": {"assay": "CCTE_Shafer_MEA_dev_per_burst_spike_percent: CCTE's Neural Network Formation Assay for Percent of Spikes in a Burst, Shafer Lab (AID 2284032)", "how_it_was_run": "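Value is trapezoidal AUC over recordings on days 5, 7, 9 and 12 of the well-mean fraction of spikes falling in single-electrode bursts; rat cortical cultures exposed continuously from plating, treatment renewed DIV 5 and 9, fitted downward against DMSO.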"}, "[17]": {"assay": "CCTE_Shafer_MEA_dev_active_electrodes_number: CCTE's Neural Network Formation Assay for Number of Active Electrodes, Shafer Lab (AID 2284040; active = hit-call score of the fitted dose curve at least 0.9, where 1 is the maximum;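 note: potency for loss of active electrodes versus DMSO so lower counts are hits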)", "how_it_was_run": "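Counts electrodes per well firing at least 5 spikes/min, recorded on days 5, 7, 9 and 12 in rat cortical cultures dosed continuously from plating (treatment refreshed DIV 5, 9). Value is the area under the curve over recordings, fitted downward relative to DMSO.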"}, "[18]": {"assay": "CCTE_Shafer_MEA_dev_burst_rate: CCTE's Neural Network Formation Assay for Burst Rate, Shafer Lab (AID 2284042)", "how_it_was_run": "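Cells plated, treated day 0; recorded DIV 5, 7, 9, 12; fed and re-treated DIV 5, 9. Endpoint: bursts per recording time, active-electrode well mean, trapezoidal AUC, fitted in decreasing direction against DMSO baseline.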"}, "[19]": {"assay": "CCTE_Shafer_MEA_dev_bursting_electrodes_number: CCTE's Neural Network Formation Assay for Number of Bursting Electrodes, Shafer Lab (AID 2284043; active = hit-call score of the fitted dose curve at least 0.9, where 1 is the maximum)", "how_it_was_run": "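Counted: electrodes with burst rate ≥1 per 2 min in each well. Cells: primary rat cortex, 1.5 x 10^5/well, on 16-electrode MEA wells. Exposure: DIV 0–12, compound renewed DIV 5 and 9. Recording days 5, 7, 9, 12; AUC vs DMSO baseline.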"}, "[20]": {"assay": "CCTE_Shafer_MEA_dev_per_burst_interspike_interval: CCTE's Neural Network Formation Assay for Burst Interspike Interval, Shafer Lab (AID 2284044);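 note: potency for a decrease of within-burst interspike interval below DMSO level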", "how_it_was_run": "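Developmental network-formation MEA in primary rat cortical cultures with exposure spanning days 0–12. Within-burst ISI is averaged per well and integrated across recording days by area under the curve, with DMSO as negative control baseline.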"}, "[21]": {"assay": "CCTE_Shafer_MEA_dev_burst_duration_mean: CCTE's Neural Network Formation Assay for Mean Burst Duration, Shafer Lab (AID 2284045);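 note: curve fitted for loss meaning shorter burst duration than DMSO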", "how_it_was_run": "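Network-formation assay in primary rat cortical neurons; treatment spans twelve days of development. Mean burst duration per well is integrated by trapezoidal AUC and fitted in the loss-of-signal direction against DMSO baseline.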"}, "[22]": {"assay": "CCTE_Shafer_MEA_dev_interburst_interval_mean: CCTE's Neural Network Formation Assay for Mean Interburst Interval, Shafer Lab (AID 2284046)", "how_it_was_run": "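Developing rat cortical networks on 48-well MEAs receive compound from the day of plating. Burst intervals from each active electrode are averaged per well, and AUC over the recording days is fitted in the negative direction against DMSO.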"}}, "note": "Records with an inconclusive call do not appear. Calls of active or inactive are those of the source. Rule for the calls, unless noted: active = hit-call score of the fitted dose curve at least 0.9, where 1 is the maximum; inactive = score below 0.9."}
{"molecule": "[Cd+2].[Cl-].[Cl-]", "values": [{"measurement": "outcome", "setting": "[1]", "result": "inactive"}, {"measurement": "outcome", "setting": "[2]", "result": "inactive"}, {"measurement": "outcome", "setting": "[3]", "result": "inactive"}, {"measurement": "outcome", "setting": "[4]", "result": "inactive"}, {"measurement": "outcome", "setting": "[5]", "result": "inactive"}, {"measurement": "outcome", "setting": "[6]", "result": "inactive"}, {"measurement": "outcome", "setting": "[7]", "result": "inactive"}, {"measurement": "outcome", "setting": "[8]", "result": "inactive"}, {"measurement": "outcome", "setting": "[9]", "result": "inactive"}, {"measurement": "outcome", "setting": "[10]", "result": "inactive"}, {"measurement": "outcome", "setting": "[11]", "result": "inactive"}, {"measurement": "outcome", "setting": "[12]", "result": "inactive"}, {"measurement": "outcome", "setting": "[13]", "result": "inactive"}, {"measurement": "outcome", "setting": "[14]", "result": "inactive"}, {"measurement": "AC50", "setting": "[15]", "result": "331 nM (active)"}, {"measurement": "AC50", "setting": "[16]", "result": "436 nM (active)"}, {"measurement": "AC50", "setting": "[17]", "result": "315 nM (active)"}, {"measurement": "AC50", "setting": "[18]", "result": "461 nM (active)"}, {"measurement": "AC50", "setting": "[19]", "result": "302 nM (active)"}, {"measurement": "AC50", "setting": "[20]", "result": "630 nM (active)"}, {"measurement": "AC50", "setting": "[21]", "result": "387 nM (active)"}, {"measurement": "AC50", "setting": "[22]", "result": "460 nM (active)"}]}
